Screening results from PubChem.
TDP1 inh: TDP1 (human) enzyme inhibition; AID 485290; Q9NUW8; recombinant TDP1, AlphaScreen DNA substrate cleavage; Potency, µM (series often up to 130 µM), without a hit: at the top dose activity change, negative = inhibition, hits mostly inhibitors; 350,000 compounds, 0.28% hits; further: potency means the concentration at half of the fitted maximal effect; on the % scale 0 is the no-effect control and ±100 the full control effect; nearly all actives have a fitted effect of over 40% in size
Target sequence (Q9NUW8 whole entry, looked up): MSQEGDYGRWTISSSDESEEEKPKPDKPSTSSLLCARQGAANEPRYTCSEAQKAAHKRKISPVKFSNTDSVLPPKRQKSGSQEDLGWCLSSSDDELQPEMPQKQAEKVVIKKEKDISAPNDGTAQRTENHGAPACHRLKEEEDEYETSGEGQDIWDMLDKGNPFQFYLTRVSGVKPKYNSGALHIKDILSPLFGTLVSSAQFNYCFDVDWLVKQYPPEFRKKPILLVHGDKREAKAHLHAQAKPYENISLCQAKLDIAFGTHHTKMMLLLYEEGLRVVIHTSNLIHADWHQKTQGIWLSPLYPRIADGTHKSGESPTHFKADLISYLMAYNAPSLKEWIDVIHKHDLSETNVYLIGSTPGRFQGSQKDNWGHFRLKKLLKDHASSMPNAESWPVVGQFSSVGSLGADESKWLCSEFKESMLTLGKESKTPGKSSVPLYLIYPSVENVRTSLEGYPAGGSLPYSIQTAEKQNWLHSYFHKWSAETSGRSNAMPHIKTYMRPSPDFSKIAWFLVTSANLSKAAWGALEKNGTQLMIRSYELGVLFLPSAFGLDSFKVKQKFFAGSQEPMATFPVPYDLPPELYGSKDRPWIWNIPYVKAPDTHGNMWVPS
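Steps: enzyme plus compound, 15 min RT; add biotin/phosphotyrosine-FITC oligonucleotide (15 nM final), react 5 min; add donor/acceptor beads (10 ug/ml final), 10 min; read AlphaScreen. Tdp1 at 1 nM final.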
TDP1 cell CPT: growth inhibition of DT40 Tdp1-/-;hTDP1 cells with camptothecin (screen for TDP1 inhibitors) | chicken DT40 Tdp1-/-;hTDP1 cells + 20 nM CPT, ATP luminescence, 48 h | Potency, µM (titrated, usually from 46.2 µM), without a hit: top-dose activity change, negative = growth inhibition, usual class: inhibitors | 420,000 compounds, 12% hits; further: potency means the concentration at half of the fitted maximal effect; on the % scale 0 is the no-effect control and ±100 the full control effect; nearly all actives have a fitted effect of over 55% in size
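Cell growth measured by CellTiter-Glo luminescence after a minimum 48 h, 37 C compound exposure with 20 nM CPT in Tdp1-knockout DT40 cells stably expressing hTDP1, seeded 400/well; qHTS titration format.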
TDP1 cell noCPT: qHTS for Inhibitors of human tyrosyl-DNA phosphodiesterase 1 (TDP1): qHTS in cells in absence of CPT. Potency, µM (highest dose often 46.2 µM), for the others: at the highest dose activity change, negative = growth inhibition, usual class: inhibitors. 420,000 compounds, 15% hits. AID 686978, 2013. DT40 Tdp1-/- hTDP1 cells, no CPT, ATP luminescence, 48 h; further: potency means the concentration at half of the fitted maximal effect; on the % scale 0 is the no-effect control and ±100 the full control effect; nearly all actives have a fitted effect of over 55% in size
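Stably hTDP1-transfected Tdp1-null chicken DT40 cells were treated with library compounds minus camptothecin and grown for at least 48 hr at 37 °C, after which cellular ATP was quantified by luminescence.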
IL-1B inflam inh: inhibitors of inflammasome signaling (IL-1 beta secretion) | AID 743279 | activity change, % at 57.5 µM | THP-1 LPS/ATP IL-1B secretion, AlphaLISA, 16 h; active compounds read low | 360,000 compounds, 4.7% hits; in the data active means activity change below about -50%; inconclusive means mostly about -30% to -49%; further: on the % scale 0 is the no-effect control and ±100 the full control effect
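THP-1 cells pretreated 1 hr with compounds (up to 57.5 uM final), then stimulated with LPS (250 ng/mL final) plus ATP (1.25 mM final); secreted IL-1B measured by AlphaLISA after 16 hr, decreased signal indicating inhibition.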
HepG2 tox: kills HepG2 cells in TGF-b inhibitor counter-screen; Potency, µM (top dose mostly 46.1 µM), for the others: top-dose activity change, negative = cytotoxicity, usual class: cytotoxic; HepG2 CAGA-GFP viability, ATP luminescence, 18 h; 410,000 compounds, 0.76% hits; further: potency means the concentration at half of the fitted maximal effect
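CellTiter-Glo luminescence gave cytotoxicity after 18 hours at 37 degrees C. The cells were HepG2 CAGA-GFP in 1% FBS DMEM, stimulated with 500 pg/mL TGF-beta after compound addition. %Activity was normalised to no-cell wells (complete cell-killing) and DMSO (no toxicity), and curves were fitted and classified.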
TGFb SMAD3 inh: inhibitors of TGF-b signaling; 410,000 compounds, 1.2% hits; HepG2 CAGA-GFP TGF-b/SMAD3 reporter, GFP fluorescence, 18 h; TGF-beta stimulated, 500 pg/mL final; Potency, µM (titrated, usually from 46.1 µM), for the others: at the top dose activity, negative = inhibition, most hits filed as inhibitors; further: potency means the concentration at half of the fitted maximal effect; on the % scale 0 is the no-effect control and ±100 the full control effect; nearly all actives have a fitted effect of over 65% in size
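HEPG2 CAGA-GFP, 1000 cells/well; 2 h settle, 37 C; cpd via pin tool; TGF-b 500 pg/mL final; 18 h, 37 C; GFP imaging ex488/em500-530; %Activity normalised to -TGF-b and +DMSO controls; CRC fit, curve class.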
* = called active by the depositor; [ ] = dose if it differs, or a comment. Most compounds without a hit are left out; they make up all but 18% or so of the library. Unless noted, the call rests on the fitted dose curve; in most records, active means well fitted curve in the direction sought with a large enough effect; inconclusive means small, poorly fitted or top-dose-only effect, or another doubt; inactive means no such curve, though single readings can be large; an effect the other way counts as inactive or inconclusive.

Results for COc1c(O)cnn(-c2ccccc2)c1=O ?
TDP1 inh: 1%; TDP1 cell CPT: 3%; TDP1 cell noCPT: -3%; IL-1B inflam inh: 2; HepG2 tox: 23%; TGFb SMAD3 inh: 11%

Results for CN(C)C1=NC[C@H](Cc2ccccc2)N1CCC1CCCC1 ?
TDP1 cell CPT: 21µM*; TDP1 cell noCPT: inconclusive; IL-1B inflam inh: -4; HepG2 tox: -22%; TGFb SMAD3 inh: 7%

Results for CCN1CCN(c2ccc(S(=O)(=O)N3CCCCC3)cc2NC(=O)c2ccc(C)c(C)c2)CC1 ?
TDP1 cell CPT: inconclusive; TDP1 cell noCPT: 23µM*; IL-1B inflam inh: -10; HepG2 tox: -12%; TGFb SMAD3 inh: -6%

Results for COc1ccc(NC(=O)N2CC3(CCN(C(=O)c4ccncc4)CC3)C2)cc1 ?
TDP1 cell CPT: -4%; TDP1 cell noCPT: 8%

What do the screens show for `CCC1CN(C(=O)N2CCC(C(=O)NCCc3ccc(OC)c(OC)c3)CC2)c2ccccc2O1` (stereo not drawn)?
TDP1 inh: 2%; TDP1 cell CPT: inconclusive; TDP1 cell noCPT: inconclusive; IL-1B inflam inh: 13; HepG2 tox: 6%; TGFb SMAD3 inh: -1%

What do the screens show for `CCCCNC(=S)N/N=C/c1cccc(OCC)c1O`?
TDP1 inh: 5%; TDP1 cell CPT: 1.2µM*; TDP1 cell noCPT: 2.1µM*; IL-1B inflam inh: -3; HepG2 tox: -31%; TGFb SMAD3 inh: -22%

What do the screens show for `O=C(C[C@@H]1C/C=C\C[C@H](Cc2ccc(F)cc2)C(=O)OC[C@@H](c2ccccc2)NC1=O)NCCO`?
TDP1 inh: 2%; TDP1 cell CPT: inconclusive; TDP1 cell noCPT: inconclusive; IL-1B inflam inh: 11; HepG2 tox: 5%; TGFb SMAD3 inh: -14%

How did O=C(N/N=C/c1cn(-c2ccccc2)nc1-c1ccc(F)cc1)c1ccc(Br)o1 do in these assays?
TDP1 inh: 5%; TDP1 cell CPT: 21µM*; TDP1 cell noCPT: 23µM*; IL-1B inflam inh: -56*; HepG2 tox: 4%; TGFb SMAD3 inh: -14%

What do the screens show for `CN(C)[C@@H]1C(=O)C(C(=O)NCN2CCCC2)=C(O)[C@@]2(O)C(=O)C3=C(O)c4c(O)cccc4[C@@](C)(O)C3CC12` (stereo partly drawn)?
TDP1 inh: 0.71µM*

Results for CCCCCc1ccc(-c2ccc(OC)cc2)nc1 ?
TDP1 inh: -3%; TDP1 cell CPT: 0%; TDP1 cell noCPT: -25%; IL-1B inflam inh: -1; HepG2 tox: 0%; TGFb SMAD3 inh: 10%

Results for O=C(CN1CC(=O)Oc2ccccc21)OCC(=O)c1ccc(Br)cc1 ?
TDP1 cell CPT: 21µM*; TDP1 cell noCPT: inconclusive; IL-1B inflam inh: 68; HepG2 tox: -27%; TGFb SMAD3 inh: -11%

Results for S=c1[nH]nc(COc2ccc(Cl)cc2)n1Cc1ccco1 ?
TDP1 inh: -2%; TDP1 cell CPT: 4%; TDP1 cell noCPT: 21µM*; IL-1B inflam inh: 12; HepG2 tox: -1%; TGFb SMAD3 inh: -8%

What do the screens show for `COc1ccc(S(=O)(=O)N(C)c2ccc(C(=O)NCc3ccccn3)cc2)cc1OC`?
TDP1 inh: 3%; TDP1 cell CPT: -5%; TDP1 cell noCPT: -21%; IL-1B inflam inh: -4; HepG2 tox: -5%; TGFb SMAD3 inh: 0%

How did O=C(c1cc(C2CC2)nc2ccccc12)N1N=C(C(F)F)CC1(O)C(F)F (stereo not drawn) do in these assays?
TDP1 inh: -2%; TDP1 cell CPT: inconclusive; TDP1 cell noCPT: inconclusive; IL-1B inflam inh: 13; HepG2 tox: -23%; TGFb SMAD3 inh: -28%

Results for COC(=O)C1=C(C)NC(C)=C(C(=O)OCCCN2CCC(c3ccccc3)(c3ccccc3)CC2)C1c1cccc([N+](=O)[O-])c1 (stereo not drawn) ?
TDP1 inh: 21%; TDP1 cell CPT: 18µM*; TDP1 cell noCPT: 11µM*

How did COc1ccc2[nH]c(C)c(CCNc3ccc(C(F)(F)F)cc3[N+](=O)[O-])c2c1 do in these assays?
TDP1 inh: -12%; TDP1 cell CPT: inconclusive; TDP1 cell noCPT: 29µM*; IL-1B inflam inh: inconclusive; HepG2 tox: -28%; TGFb SMAD3 inh: -24%

What do the screens show for `Clc1ccc(Cl)c(-c2nn3c(COc4ccccc4)nnc3s2)c1`?
TDP1 inh: -2%; TDP1 cell CPT: 16µM*; TDP1 cell noCPT: inconclusive; IL-1B inflam inh: 3; HepG2 tox: 3%; TGFb SMAD3 inh: -4%

Results for O=C(CSc1ncccc1C(=O)Oc1ccccc1Cl)Nc1ccc(C(F)(F)F)cc1Cl ?
TDP1 inh: 3%; TDP1 cell CPT: inconclusive; TDP1 cell noCPT: 23µM*; HepG2 tox: -21%; TGFb SMAD3 inh: inconclusive

What do the screens show for `CCOc1ccc(CCNCc2c(C(=O)O)n(Cc3ccc(C)cc3)c3cc(OC)ccc23)cc1`?
TDP1 inh: 0%; TDP1 cell CPT: inconclusive; TDP1 cell noCPT: 18µM*; HepG2 tox: -113%

What do the screens show for `COc1ccc(CCNc2cc(N3CCN(C(=O)c4ccccc4F)CC3)ccc2[N+](=O)[O-])cc1OC`?
TDP1 inh: 6%; TDP1 cell CPT: 4.6µM*; TDP1 cell noCPT: 5.2µM*; IL-1B inflam inh: -2; HepG2 tox: -14%; TGFb SMAD3 inh: -10%

How did Cc1cccc(C)c1-n1nnnc1C(c1ccnc2ccccc12)N1CCN(CCN(C)C)CC1 (stereo not drawn) do in these assays?
TDP1 cell CPT: inconclusive; TDP1 cell noCPT: inconclusive; IL-1B inflam inh: 3

How did CS(=O)(=O)c1ccccc1C(=O)Nc1ccc(-c2nc3ccccc3[nH]2)cc1 do in these assays?
TDP1 inh: 4%; TDP1 cell CPT: -23%; TDP1 cell noCPT: inconclusive; IL-1B inflam inh: -7; HepG2 tox: -5%; TGFb SMAD3 inh: 10%

What do the screens show for `CC(C)(C)OC(=O)C[C@@H]1C/C=C\C[C@H](CC(=O)N(CCO)Cc2ccccc2)C(=O)N[C@H](C(C)(C)C)COC1=O`?
TDP1 inh: -1%; TDP1 cell CPT: inconclusive; TDP1 cell noCPT: inconclusive; IL-1B inflam inh: 14; HepG2 tox: 0%; TGFb SMAD3 inh: -9%

How did COc1cc(OC)c2c(c1)O/C(=C\c1ccccc1)C2=O do in these assays?
TDP1 cell CPT: inconclusive; TDP1 cell noCPT: inconclusive; IL-1B inflam inh: -10; HepG2 tox: -23%; TGFb SMAD3 inh: -9%

How did O=C(CSc1nc(NS(=O)(=O)c2ccccc2)cc(=O)[nH]1)Nc1ccc(Cl)cc1 do in these assays?
TDP1 inh: 7.1µM*; TDP1 cell CPT: -16%; TDP1 cell noCPT: -14%; IL-1B inflam inh: 32; HepG2 tox: -27%; TGFb SMAD3 inh: 1%

What do the screens show for `Cn1c(=O)oc2cc(S(=O)(=O)NCc3ccc(C(=O)O)cc3)ccc21`?
TDP1 inh: -1%; TDP1 cell CPT: -4%; TDP1 cell noCPT: 0%; IL-1B inflam inh: 28; HepG2 tox: -13%; TGFb SMAD3 inh: -11%
